# Assay outcomes deposited in PubChem by National Center for Advancing Translational Sciences (NCATS).
# PLK1 PBD inh: inhibitors of human PLK1 polo-box domain binding; P53350; Plk1 PBD binding of FITC phosphopeptide, fluorescence polarization; Potency, µM, for the others: max response, negative = inhibition, actives largely listed as inhibitors; 360,000 compounds, 2.8% hits; AID 720504; further: potency means the concentration at half of the fitted maximal effect; series mostly up to about 57 µM; on the % scale 0 is the no-effect control and ±100 the full control effect; nearly all actives have a fitted effect of over 65% in size
# JMJD2A Tudor inh: JMJD2A Tudor domain (human) inhibition; O75164; AlphaScreen JMJD2A-Tudor / H3K4me3 peptide binding; Potency, µM (series often up to 114 µM), without a hit: at the highest dose activity change, negative = inhibition, actives largely listed as inhibitors; 390,000 compounds, 4.4% hits; further: potency means the concentration at half of the fitted maximal effect; on the % scale 0 is the no-effect control and ±100 the full control effect; nearly all actives have a fitted effect of over 50% in size
# PI5P4K alpha inh: PI5P4K alpha (human) kinase inhibition. max response, %. 330,000 compounds, 1.2% hits. P48426. PI5P4Kalpha enzyme, ADP-Glo luminescence, 60 min; stronger effect = lower value; active means max response of -50% or lower; inconclusive means between -30% and -50%; inactive means -30% or higher; further: value at the top dose of about 77 µM; on the % scale 0 is the no-effect control and ±100 the full control effect
# Target sequence (P48426 whole entry, looked up): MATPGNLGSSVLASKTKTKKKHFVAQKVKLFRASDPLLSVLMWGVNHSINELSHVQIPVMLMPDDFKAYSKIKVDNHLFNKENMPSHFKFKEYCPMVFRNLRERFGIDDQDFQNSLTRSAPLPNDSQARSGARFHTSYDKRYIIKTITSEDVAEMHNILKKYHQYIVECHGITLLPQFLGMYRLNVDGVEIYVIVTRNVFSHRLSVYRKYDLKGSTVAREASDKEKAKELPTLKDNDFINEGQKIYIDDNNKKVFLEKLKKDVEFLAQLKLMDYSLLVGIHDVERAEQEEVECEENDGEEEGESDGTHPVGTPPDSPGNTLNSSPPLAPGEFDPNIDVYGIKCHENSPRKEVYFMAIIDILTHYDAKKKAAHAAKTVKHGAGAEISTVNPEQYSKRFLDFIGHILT
#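 Quantitative HTS of the MLSMR library against PI5P4Kalpha with substrate. ATP added last at 5 microM final; room temperature, 60 minutes. Remaining ATP depleted, ADP converted and read as luminescence.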
# GCN5L2 inh: GCN5L2 (KAT2A) acetyltransferase inhibition | Q92830 | AID 504327 | 390,000 compounds, 0.21% hits | Potency, µM (doses to about 58.9 µM), for the others: at the top dose activity change, negative = inhibition, actives largely listed as inhibitors | GCN5L2 HAT assay, ThioGlo1 CoA-SH fluorescence; further: potency means the concentration at half of the fitted maximal effect; on the % scale 0 is the no-effect control and ±100 the full control effect
#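 GCN5L2 (20 nM) in 50mM HEPES pH 7.5, 0.1mM EDTA, 0.01% Tween-20 preincubated 15 min with compounds at room temperature. Reaction started with H3(1-25) 75uM, acetyl-CoA 70uM, ThioGlo1 50uM; CoA-thiol fluorescence (Ex340/Em540) read at 0 and 20 min.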
# HP1b chromo inh: blocks HP1-beta chromodomain binding to methylated histone tails | P83916 | AlphaScreen HP1-beta / biotin-H3K9me3 peptide binding | Potency, µM (doses to about 114 µM), without a hit: at the highest dose activity change, negative = inhibition, most hits filed as inhibitors | 390,000 compounds, 0.56% hits | AID 540317; further: potency means the concentration at half of the fitted maximal effect; nearly all actives have a fitted effect of over 70% in size
# Target sequence (P83916 whole entry, looked up): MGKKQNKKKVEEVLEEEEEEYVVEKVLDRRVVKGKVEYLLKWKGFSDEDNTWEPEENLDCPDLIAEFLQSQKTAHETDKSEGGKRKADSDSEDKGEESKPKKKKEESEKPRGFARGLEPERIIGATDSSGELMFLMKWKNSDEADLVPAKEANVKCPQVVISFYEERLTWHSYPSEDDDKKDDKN
#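 AlphaScreen: HP1-beta (50 nM) preformed 30 min with biotin-H3(1-18)K9me3 peptide (50 nM) in PBS pH 7.4, 0.01% Tween-20. Compound added for 30 min at RT, then streptavidin donor/nickel chelate acceptor beads (10 ug/mL) for 30 min.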
# BAZ2B inh: blocks human BAZ2B. 360,000 compounds, 4.4% hits. AlphaScreen BAZ2B-H3K14Ac peptide displacement. Potency, µM (titrated, usually from 114 µM), for the others: at the top dose activity change, negative = inhibition, usual class: inhibitors. Q9UIF8. AID 504333; further: potency means the concentration at half of the fitted maximal effect; on the % scale 0 is the no-effect control and ±100 the full control effect; nearly all actives have a fitted effect of over 60% in size
#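 Compounds, titrated to a top concentration of 110 uM, were incubated 30 min at room temperature with preformed BAZ2B/acetyl-K14 H3 peptide complex (50 nM each). Proximity signal was measured by AlphaScreen after 20 min with beads.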
# Active calls of the source: *; ? = inconclusive; . = no result given; [ ] = another dose, or the depositor's remark. Shown are actives, neighbours in structure and some others; about 7% of the full set was active somewhere. Unless noted, the call rests on the fitted dose curve; in most records, active means well fitted curve in the direction sought with a large enough effect; inconclusive means small, poorly fitted or top-dose-only effect, or another doubt; inactive means no such curve, though single readings can be large; an effect the other way counts as inactive or inconclusive.
SMILES,PLK1 PBD inh,JMJD2A Tudor inh,PI5P4K alpha inh,GCN5L2 inh,HP1b chromo inh,BAZ2B inh
CC(=O)Nc1ccc2c3c(cccc13)C(=O)N(c1ccccc1)C2=O,2%,6%,0,22µM*,38%,-3%
Cc1cc(Cl)ccc1NC(=O)CCCn1nc(C)c2c(C)n(-c3ccccc3)nc2c1=O,.,-1%,.,-17%,43%,-16%
O=[N+]([O-])c1cccnc1Sc1ccccc1Cl,0%,?,10,.,?,.
C/C(=C\C(=S)Nc1ccccc1)Nc1ccc2ccccc2c1,-18%,79µM*,6,-6%,?,25µM*
CCc1ccc(OC2=NS(=O)(=O)c3ccccc32)cc1,12µM*,-12%,-4,-7%,21%,?
CCc1nnc(NS(=O)(=O)c2ccc(N/C=C\C(=O)c3cccc(OC)c3)cc2)s1,-29%,-13%,5,-6%,29%,-38%
CC(C)CC(=O)N1CCN(Cc2ccc(Br)cc2)CC1,8%,20µM*,-4,-7%,?,-32%
NC(=S)n1[nH]c(-c2ccc([N+](=O)[O-])cc2)c(N=Nc2cccc(Cl)c2)c1=O,?,40µM*,-79*,-6%,-18%,?
O=c1cc(CO)oc(CN2CCCC2)c1O,0%,89µM*,.,-2%,3%,?
COc1ccc(C(=O)OCC(=O)NC2CC2)cc1S(=O)(=O)Nc1ccc(C)cc1,-1%,-8%,0,-5%,20%,6%
Cc1ccc(NC(=O)CCn2c(=S)oc3ccccc32)cc1,3%,-3%,-1,-6%,55%,-15%
C/C=C/c1ccc(OCC(O)CN2CCCCC2CC)c(OC)c1 (stereo unspecified),-8%,3.5µM*,-10,0%,?,56µM*
Cc1c(F)cccc1NS(=O)(=O)c1ccc2c(c1)c(C)cc(=O)n2C,0%,-7%,7,11%,41%,50µM*
CCOc1ccc2noc3c2c1C(=O)c1ccccc1-3,5%,3%,-1,-22%,67%,-11%
COc1ccc(CNC(=S)Nc2cccc(OC)c2)cc1,-15%,-17%,0,1%,17%,-26%
CCCn1c(=O)c2ccccc2n2c(SCCOc3ccc(C)cc3)nnc12,-3%,28µM*,.,-10%,45%,7%
COc1cc(OC)c(OC)cc1/C=N/NC(=O)c1cc(-c2cccn2C)n[nH]1,-3%,15%,3,?,28%,-28%
Nc1ccc(C(=O)Nc2cccc(NC(=O)c3ccc(N)cc3)c2)cc1,27µM*,?,-2,-2%,-15%,-24%
C/C=C/c1ccc(OCC(O)CN(C)Cc2ccc(SC)cc2)c(OC)c1 (stereo unspecified),-7%,4µM*,1,20%,?,50µM*
COc1ccc(C(CNC(=O)C2CC(=O)N(Cc3ccccc3)C2)N2CCOCC2)cc1 (stereo unspecified),-7%,-9%,5,2%,5%,-5%
O=C(O)c1c[nH]c2ccc(S(=O)(=O)N3CCN(c4ccc(F)cc4)CC3)cc2c1=O,1%,?,.,-8%,16%,?
Cc1cccc(NC(=O)c2ccccn2)c1C,-7%,7.9µM*,.,-1%,8%,-4%
Cc1ccc(-c2cc(C(=O)N3CCN(c4ccc(F)cc4)CC3)c3ccccc3n2)o1,-27%,56µM*,?,-6%,-17%,40µM*
N#CC1=C2N=C(N)c3ccccc3N2C2=C(C(=O)CCC2)C1c1ccc(F)cc1 (stereo unspecified),0%,?,6,-6%,3%,-35%
CC[C@@]12C(=O)N(c3cccc(Br)c3)C(=O)N1[C@H](c1cccc(C)c1)[C@@H]1C(=O)N(Cc3ccccc3)C(=O)[C@@H]12,-5%,-30%,2,-9%,22%,4%
SMILES,PLK1 PBD inh,JMJD2A Tudor inh,PI5P4K alpha inh,GCN5L2 inh,HP1b chromo inh,BAZ2B inh
Cn1cc(/C=N/Nc2ccccc2)c2ccccc21,-10%,50µM*,0,-13%,?,40µM*
O=C(CNC(=O)c1cccc(-n2cnnn2)c1)Nc1ccc(F)c(F)c1,-2%,89µM*,-3,2%,1%,12%
Nc1ccc(C(=O)C(=O)c2ccc(N)cc2)cc1,-14%,-4%,1,0%,17%,-4%
CN1CCN(/N=C/c2ccc(-c3ccccc3)cc2)CC1,-19%,40µM*,1,-13%,?,22%
Cc1cc(C)c2nc(NC(=O)C3CC(=O)N(Cc4ccco4)C3)sc2c1 (stereo unspecified),-14%,?,17,-10%,?,40µM*
CCCC1=NN2C(=N)/C(=C\c3ccc(SCc4ccco4)o3)C(=O)N=C2S1,24µM*,50µM*,-56*,?,?,45µM*
COc1ccc2c3n([n+]([O-])c2c1)CCN=C3c1ccc(Cl)cc1,-9%,?,-2,0%,19%,-28%
CCOC(=O)[C@]12Cc3c(cc(OC)c(OC)c3OC)[C@H]1N(Cc1ccccc1)C(=O)c1cc(OC)ccc12,7.5µM*,.,5,.,.,.
Cc1cc(C)n2nc(SCC(=O)N(CCC#N)c3ccc(F)cc3)nc2n1,-22%,-4%,0,-5%,34%,0%
CCOc1ccc(N2C(=O)CC(N3CCN(c4ccccc4F)CC3)C2=O)cc1 (stereo unspecified),27µM*,-5%[11.4 µM],-7,-7%,-24%,8%
O=[S+]([O-])(c1ccc2c(c1)OCCO2)N1CCN([S+](=O)([O-])c2ccccc2Br)CC1,.,-10%,.,.,.,.
O=C(CCN1C(=O)/C(=C/c2ccccc2)SC1=S)NC1CCS(=O)(=O)C1 (stereo unspecified),?,-22%,0,-12%,-7%,-11%
CC(C)OCCCNC(=O)C(=O)N/N=C/c1ccc(OCc2ccccc2)cc1,5%,3%,-4,-3%,18%,-29%
O=C1CCC(=O)N1c1ccc(NC2CCN(Cc3ccccc3)CC2)c([N+](=O)[O-])c1,-6%,-25%,0,6%,-2%[57 µM],0%
C[C@H](CO)N1C[C@H](C)[C@H](CN(C)C(=O)Nc2ccc(C(C)(C)C)cc2)OCc2cnnn2CCCC1=O,-17%,.,5,.,.,.
O=C(c1cncc(Br)c1)N1CCN(S(=O)(=O)c2ccccc2C(F)(F)F)CC1,21µM*,?,5,-5%,3%,-11%
COc1ccc(C(=O)Oc2c(OC)cc(C(=S)N3CCOCC3)cc2OC)cc1OC,21µM*,?,-26,?,?,-12%
O=C(Cn1ccc2cc(S(=O)(=O)N3CCCCC3)ccc21)NCCc1ccc(Cl)cc1,.,-13%,.,-9%,13%,-8%
COc1ccc(CCNC(=O)c2nnn(CC(=O)Nc3ccc(C)cc3C)c2N)cc1OC,-3%,-29%,-5,-12%,40%,79µM*
